FH mod: Identification of activators of human fumarate hydratase by quantitative high-throughput screening. Fumarate hydratase, mitochondrial (Homo sapiens), P07954. FH coupled MDH/diaphorase resazurin fluorescence, 15 min. Potency, µM (titrated, usually from 79.9 µM), most hits filed as inhibitors. 54,000 compounds, 0.22% hits; further: the screen sought activators but most active calls are inhibition curves; nearly all actives have a fitted effect of over 45% in size
NTMT1 inh: Primary qHTS for Inhibitors of N-terminal methyltransferase 1 (NTMT1): MTaseGlo Assay; N-terminal Xaa-Pro-Lys N-methyltransferase 1 (Homo sapiens), Q9BV86; NTMT1 MTase-Glo SAH luminescence, purified enzyme; Potency, µM (series often up to 114 µM), usual class: inhibitors; 59,000 compounds, 2.5% hits; AID 1645870, 2021; further: nearly all actives have a fitted effect of over 65% in size
DYRK1A inh-1: Assay for Inhibitors of Dual-Specificity Tyrosine-(Y)-Phosphorylation Regulated Kinase 1A (Kinase-Glo assay); Potency, µM (series often up to 76.9 µM), most hits filed as inhibitors; shares compounds with NTMT1 inh; recombinant DYRK1A, Kinase-Glo ATP depletion luminescence; 100 compounds, 80% hits
CLK4 inh-1: Confirmation Assay for Inhibitors of CDC-like Kinase 4 (Kinase-Glo Assay): SAR round 2 | shares compounds with NTMT1 inh | recombinant Clk4, Kinase-Glo ATP luminescence, 4.5 h | Potency, µM (doses to about 76.9 µM), most hits filed as inhibitors | 90 compounds, 90% hits
CLK4 inh-2: Kinase Inhibition Study on Inhibitors of CDC-like Kinase 4 (Reaction Biology data): SAR round 2; AID 504421, 2011; shares compounds with NTMT1 inh; 65 compounds, 100% hits; Potency, µM, usual class: inhibitors; Reaction Biology kinase assay, 10 uM ATP; calls by dose curve
DYRK1A inh-2: Kinase Inhibition Study on Inhibitors of Dyrk1a (Reaction Biology data); shares compounds with NTMT1 inh; Reaction Biology kinase assay, 10 uM ATP; Potency, µM, actives largely listed as inhibitors; 65 compounds, 90% hits; AID 504424, 2011;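 active means compounds that showed inhibition of Dyrk1a and received a fitted potency; inactive means compounds that showed no inhibition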
CLK2 inh: Kinase Inhibition Study on Inhibitors of CDC-like Kinase 2 (Reaction Biology data); shares compounds with NTMT1 inh; Reaction Biology kinase assay, 10 uM ATP; Potency, µM, actives largely listed as inhibitors; 65 compounds, 90% hits; AID 504427, 2011;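 active means compound that inhibits Clk2 kinase in the dose series, with an IC50 potency reported; inactive means no inhibition seen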
CLK3 RBC: Kinase Inhibition Study on Inhibitors of CDC-like Kinase 3 (Reaction Biology data); shares compounds with NTMT1 inh; 65 compounds, 40% hits; recombinant CLK3 kinase assay, 10 uM ATP; Potency, µM, usual class: inhibitors;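 active means compounds that inhibited Clk3 enough in the ten-dose series to give a half-maximal potency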
DYRK1B inh: Kinase Inhibition Study on Inhibitors of Dyrk1b (Reaction Biology data); Potency, µM, most hits filed as inhibitors; 65 compounds, 80% hits; Recombinant Dyrk1b kinase assay, 10 uM ATP; shares compounds with NTMT1 inh;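 active means compounds whose dose response shows an inhibitor phenotype against the kinase Dyrk1b; inactive means compounds showing no inhibitor phenotype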
CLK1 inh: Kinase Inhibition Study on Inhibitors of CDC-like Kinase 1 (Reaction Biology data). AID 504430, 2011. shares compounds with NTMT1 inh. recombinant Clk1 kinase assay, 10 uM ATP. 65 compounds, 90% hits. Potency, µM, most hits filed as inhibitors;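 active means compounds that block the splicing kinase Clk1 enough to give a fitted half-inhibition concentration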
Target sequence (P49759 whole entry, looked up): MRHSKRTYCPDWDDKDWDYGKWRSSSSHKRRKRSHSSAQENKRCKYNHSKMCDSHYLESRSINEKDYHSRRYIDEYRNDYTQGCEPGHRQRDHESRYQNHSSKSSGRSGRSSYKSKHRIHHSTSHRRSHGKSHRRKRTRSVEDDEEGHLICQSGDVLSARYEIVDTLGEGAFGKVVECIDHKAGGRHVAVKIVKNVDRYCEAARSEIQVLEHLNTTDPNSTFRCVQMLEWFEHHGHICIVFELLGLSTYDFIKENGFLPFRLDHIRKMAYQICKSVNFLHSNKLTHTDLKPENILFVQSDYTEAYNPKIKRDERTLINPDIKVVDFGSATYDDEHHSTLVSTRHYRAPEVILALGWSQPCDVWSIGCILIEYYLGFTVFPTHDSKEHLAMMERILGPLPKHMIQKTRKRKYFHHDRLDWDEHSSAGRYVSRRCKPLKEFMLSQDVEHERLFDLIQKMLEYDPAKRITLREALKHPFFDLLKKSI
NNMT counter: Counterscreen qHTS for Inhibitors of N-terminal methyltransferase 1 (NTMT1): NNMT MTaseGlo assay | shares compounds with NTMT1 inh | Potency, µM (top dose mostly 57.1 µM), most hits filed as inhibitors | 120 compounds, 10% hits | NNMT MTase-Glo luminescence, SAH detection
Numbers stand for hits; . = inactive; ? = inconclusive; / = no result shown; ! = a repeat was not active. Shown is part of a subset that was picked to be rich in hits. Unless noted, the call rests on the fitted dose curve; in most records, active means well fitted curve in the direction sought with a large enough effect; inconclusive means small, poorly fitted or top-dose-only effect, or another doubt; inactive means no such curve, though single readings can be large; an effect the other way counts as inactive or inconclusive.

SMILES | FH mod | NTMT1 inh | DYRK1A inh-1 | others
Cc1cccc(CNc2ncnc3ccc(-c4cccc(Cl)c4)cc23)c1 | / | . | /
Cc1cccc(-c2ccc3ncnc(NCc4cc(C)cs4)c3c2)c1 | / | . | /
CCOC(=O)C1=C(C)NC(C)=C(C(=O)OC)C1c1cccc([N+](=O)[O-])c1 (stereo not given) | . | . | /
Cc1cccc(CNc2ncnc3ccc(-c4ccc5c(c4)OCO5)cc23)c1 | / | . | /
Cc1ccsc1CNc1ncnc2ccc(-c3ccc4c(c3)OCO4)cc12 | / | . | 0.082µM | CLK4 inh-2=0.035;DYRK1A inh-2=0.035µM;CLK2 inh=2.2µM;CLK3 RBC=6.6µM;DYRK1B inh=0.51µM;CLK1 inh=0.069µM
c1nc(NCc2ccoc2)c2cc(-c3ccc4c(c3)OCO4)ccc2n1 | / | ? | 0.092µM | CLK4 inh-2=0.038;DYRK1A inh-2=0.13µM;CLK2 inh=0.88µM;CLK3 RBC=4.7µM;DYRK1B inh=0.94µM;CLK1 inh=0.11µM
Cn1cc(-c2nc3cnc(N4CCNCC4)nc3n(Cc3ccc(F)cc3)c2=O)c2ccccc21 | / | / | / | CLK4 inh-1=?
CCCCCOc1ccc(-c2ccc(-c3ccc(C(=O)N[C@H]4C[C@@H](O)[C@@H](O)NC(=O)[C@@H]5[C@@H](O)[C@@H](C)CN5C(=O)[C@H]([C@@H](C)O)NC(=O)[C@H]([C@H](O)[C@@H](O)c5ccc(O)cc5)NC(=O)[C@@H]5C[C@@H](O)CN5C(=O)[C@H]([C@@H](C)O)NC4=O)cc3)cc2)cc1 | . | . | / | NNMT counter=.
Clc1ccc(Nc2nnc(Cc3ccncc3)c3ccccc23)cc1 | . | 89µM! | / | NNMT counter=?
CCCCCOc1ccc(-c2cc(-c3ccc(C(=O)N[C@H]4C[C@@H](O)[C@@H](O)NC(=O)C5[C@@H](O)[C@@H](C)CN5C(=O)C([C@H](O)CC(N)=O)NC(=O)C([C@H](O)[C@@H](O)c5ccc(O)c(OS(=O)(=O)O)c5)NC(=O)C5C[C@@H](O)CN5C(=O)C([C@@H](C)O)NC4=O)cc3)no2)cc1 (stereo not given in full) | . | . | /
Cc1occc1CNc1ncnc2ccc(-c3ccc4c(c3)OCO4)cc12 | / | ? | 0.092µM | CLK4 inh-2=0.047;DYRK1A inh-2=0.057µM;CLK2 inh=2.7µM;CLK3 RBC=6.5µM;DYRK1B inh=0.43µM;CLK1 inh=0.086µM
COC(=O)C1=C(C)NC(C)=C(C(=O)O[C@@H]2CCCN(Cc3ccccc3)C2)[C@@H]1c1cccc([N+](=O)[O-])c1 | ? | ? | / | NNMT counter=.
O=S(=O)(Nc1nc(-c2ccccc2C(F)(F)F)nc2ccccc12)c1ccc(-c2ccnc(C(F)(F)F)c2)cc1 | / | . | /
CCCCN(C)C(=O)Cn1nc(-c2ccc(F)cc2)ccc1=O | / | . | /
CCOc1ccc(Cc2nc(-c3c(C)nc4ccccn34)cs2)cc1 | . | ? | / | NNMT counter=?
Cc1noc(C)c1-c1ccc2ncnc(NCc3ccccc3F)c2c1 | / | . | /
Cc1ccc(Nc2nnc(Cc3ccncc3)c3ccccc23)cc1Br | / | . | /
c1nc(OCc2cnc[nH]2)c2cc(-c3ccc4c(c3)OCO4)ccc2n1 | / | . | 8.2µM
O=C(Nc1ccc(S(=O)(=O)Nc2nccs2)cc1)c1cccc2ccccc12 | / | . | /
c1csc(CNc2ncnc3ccc(-c4ccoc4)cc23)c1 | / | ? | 1.5µM
O=C1[C@H](O[C@@H]2O[C@H](CO)[C@@H](O)[C@H](O)[C@H]2O)Oc2ccccc2N1O | . | . | /
O=C(Nc1ccc(S(=O)(=O)Nc2nccs2)cc1)[C@@H]1CC[C@H](C(=O)c2ccccc2)C1 | / | . | /
c1c[nH]c(CNc2ncnc3ccc(-c4ccc5c(c4)OCO5)cc23)n1 | / | . | 0.37µM | CLK4 inh-2=0.034;DYRK1A inh-2=0.15µM;CLK2 inh=3.6µM;CLK3 RBC=15µM;DYRK1B inh=1.1µM;CLK1 inh=0.19µM
CCOc1ccc(Nc2nc(-c3c(C)nc4ccccn34)cs2)cc1 | . | . | / | NNMT counter=?
Cc1ccc(CNc2ncnc3ccc(-c4ccc5c(c4)OCO5)cc23)s1 | / | . | 0.52µM | CLK4 inh-2=0.12;DYRK1A inh-2=1.2µM;CLK2 inh=15µM;CLK3 RBC=.;DYRK1B inh=15µM;CLK1 inh=0.89µM
